# Tests used:
# Assay in all cases: DAPPL (digital affinity profiling via proximity ligation, sequencing); 10 mM Tris-HCl pH 7.5, 50 mM NaCl, 1 mM DTT, 4% glycerol, room temperature, 30 min; GST-TFs on glutathione beads, 16-mer random dsDNA library, 0.1% formaldehyde crosslink after washing; high values mean tight binding
# FLI1 = molecular target: T1, FLI1 (Homo sapiens, UniProt Q01543 1-452); conditions: protein: recombinant; tags: N-terminal GST; dsDNA, one strand shown
# T1 sequence: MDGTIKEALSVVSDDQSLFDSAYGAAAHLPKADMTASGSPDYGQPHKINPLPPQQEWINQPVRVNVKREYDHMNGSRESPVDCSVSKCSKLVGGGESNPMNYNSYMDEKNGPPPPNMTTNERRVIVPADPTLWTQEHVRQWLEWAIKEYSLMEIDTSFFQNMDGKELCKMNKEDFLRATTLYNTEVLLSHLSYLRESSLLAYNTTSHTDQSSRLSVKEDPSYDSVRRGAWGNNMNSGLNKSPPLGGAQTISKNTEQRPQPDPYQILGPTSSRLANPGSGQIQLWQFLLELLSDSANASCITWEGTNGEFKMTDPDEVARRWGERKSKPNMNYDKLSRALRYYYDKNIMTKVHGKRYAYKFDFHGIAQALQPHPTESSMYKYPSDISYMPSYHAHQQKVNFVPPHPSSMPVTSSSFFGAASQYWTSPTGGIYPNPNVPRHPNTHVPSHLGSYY
# Method in brief: (§1)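 Sequencing on an Illumina NextSeq500 followed washing, crosslinking with 0.1% formaldehyde, proximity ligation (BsaI/T4 ligase, 1 h, 37 °C) and PCR amplification of pools that had been incubated for 30 min at room temperature with 200 nmole of a random double-stranded 16-mer DNA library in Tris/NaCl/DTT/glycerol buffer. Each pool held DNA-barcoded human transcription factors, expressed in yeast as GST fusions and captured on glutathione beads, plus a tag-only sample. Binding signal is a hexamer's read frequency for a factor divided by its frequency in the tag-only sample.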
# ELK1 = molecular target: T2, ELK1 (Homo sapiens, UniProt P19419 1-428); conditions: protein: recombinant; tags: N-terminal GST; dsDNA, one strand shown
# T2 sequence: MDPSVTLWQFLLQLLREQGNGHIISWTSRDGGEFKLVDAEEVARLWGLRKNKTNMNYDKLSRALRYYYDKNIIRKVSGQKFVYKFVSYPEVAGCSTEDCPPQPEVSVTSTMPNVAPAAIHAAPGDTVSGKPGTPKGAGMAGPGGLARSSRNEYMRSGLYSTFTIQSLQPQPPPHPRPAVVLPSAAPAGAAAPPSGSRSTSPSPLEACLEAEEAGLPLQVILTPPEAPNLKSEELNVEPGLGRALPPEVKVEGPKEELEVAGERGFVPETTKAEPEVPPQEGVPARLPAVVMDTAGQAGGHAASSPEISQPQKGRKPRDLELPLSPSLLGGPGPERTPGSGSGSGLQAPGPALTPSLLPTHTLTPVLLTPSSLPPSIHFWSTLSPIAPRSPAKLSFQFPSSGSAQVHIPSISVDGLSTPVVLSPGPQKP
# Method in brief: as §1
# GABPA = molecular target: T3, GABPA (Homo sapiens, UniProt Q06546 1-454); conditions: protein: recombinant; tags: N-terminal GST; dsDNA, one strand shown
# T3 sequence: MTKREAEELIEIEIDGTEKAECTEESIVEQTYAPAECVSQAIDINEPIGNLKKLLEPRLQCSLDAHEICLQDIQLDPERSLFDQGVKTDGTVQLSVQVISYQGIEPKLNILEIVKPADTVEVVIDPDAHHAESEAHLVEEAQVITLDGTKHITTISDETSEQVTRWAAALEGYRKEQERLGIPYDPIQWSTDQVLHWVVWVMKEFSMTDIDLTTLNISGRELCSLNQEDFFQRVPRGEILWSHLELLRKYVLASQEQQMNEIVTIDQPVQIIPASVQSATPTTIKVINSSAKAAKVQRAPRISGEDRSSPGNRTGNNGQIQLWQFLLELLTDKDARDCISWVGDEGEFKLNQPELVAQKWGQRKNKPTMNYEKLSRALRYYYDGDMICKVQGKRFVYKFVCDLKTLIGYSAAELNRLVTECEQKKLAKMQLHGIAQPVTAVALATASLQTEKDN
# Method in brief: as §1
# ERG = molecular target: T4, ERG (Homo sapiens, UniProt P11308 1-479); conditions: protein: recombinant; tags: N-terminal GST; dsDNA, one strand shown
# T4 sequence: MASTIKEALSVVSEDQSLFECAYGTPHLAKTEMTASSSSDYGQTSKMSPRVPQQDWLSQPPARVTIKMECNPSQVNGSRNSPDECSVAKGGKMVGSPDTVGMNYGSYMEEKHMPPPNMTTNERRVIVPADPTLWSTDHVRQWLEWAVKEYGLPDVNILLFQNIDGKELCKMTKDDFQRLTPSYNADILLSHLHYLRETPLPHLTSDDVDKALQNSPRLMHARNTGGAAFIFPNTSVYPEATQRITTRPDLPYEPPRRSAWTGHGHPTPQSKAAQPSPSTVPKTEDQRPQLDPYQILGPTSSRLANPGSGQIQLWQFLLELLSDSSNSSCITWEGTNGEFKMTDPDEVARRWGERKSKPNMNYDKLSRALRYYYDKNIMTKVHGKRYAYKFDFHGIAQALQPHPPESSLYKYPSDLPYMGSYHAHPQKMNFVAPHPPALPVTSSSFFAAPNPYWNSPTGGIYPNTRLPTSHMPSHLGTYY
# Method in brief: as §1
# ELF1 = ELF1 (Homo sapiens, UniProt P32519 1-619); conditions: protein: recombinant; tags: N-terminal GST; dsDNA, one strand shown
# ELF1, sequence (P32519 whole entry): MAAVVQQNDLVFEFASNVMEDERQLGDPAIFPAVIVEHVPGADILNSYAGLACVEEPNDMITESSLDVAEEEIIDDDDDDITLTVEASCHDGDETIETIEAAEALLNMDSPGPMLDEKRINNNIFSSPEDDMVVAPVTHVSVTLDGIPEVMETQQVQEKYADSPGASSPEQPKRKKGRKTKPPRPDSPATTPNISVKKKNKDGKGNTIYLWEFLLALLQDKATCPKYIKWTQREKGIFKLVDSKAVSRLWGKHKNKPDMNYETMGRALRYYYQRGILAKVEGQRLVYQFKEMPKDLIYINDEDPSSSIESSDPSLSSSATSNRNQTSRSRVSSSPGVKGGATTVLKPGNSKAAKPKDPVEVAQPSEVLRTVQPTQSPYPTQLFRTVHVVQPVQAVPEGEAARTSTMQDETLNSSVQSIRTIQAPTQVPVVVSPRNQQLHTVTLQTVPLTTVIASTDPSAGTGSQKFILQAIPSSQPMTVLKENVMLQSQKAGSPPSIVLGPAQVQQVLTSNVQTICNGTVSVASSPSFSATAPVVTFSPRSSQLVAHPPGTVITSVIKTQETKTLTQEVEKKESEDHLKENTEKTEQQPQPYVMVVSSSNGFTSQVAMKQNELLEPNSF
# Method in brief: as §1
# EHF = molecular target: T5, EHF (Homo sapiens, UniProt Q9NZC4 1-300); conditions: protein: recombinant; tags: N-terminal GST; dsDNA, one strand shown
# T5 sequence: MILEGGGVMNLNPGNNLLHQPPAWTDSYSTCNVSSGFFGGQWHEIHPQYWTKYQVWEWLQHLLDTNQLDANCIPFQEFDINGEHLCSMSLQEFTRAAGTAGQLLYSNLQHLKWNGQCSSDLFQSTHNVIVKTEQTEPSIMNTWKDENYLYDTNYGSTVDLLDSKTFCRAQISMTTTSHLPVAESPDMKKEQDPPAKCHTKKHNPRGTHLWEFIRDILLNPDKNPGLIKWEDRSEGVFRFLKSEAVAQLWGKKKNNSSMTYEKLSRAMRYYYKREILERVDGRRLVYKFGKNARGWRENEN
# Method in brief: as §1
# SPI1 = SPI1 (Homo sapiens, UniProt P17947 1-270); conditions: protein: recombinant; tags: N-terminal GST; dsDNA, one strand shown
# Method in brief: as §1
# SPIB = SPIB (Homo sapiens, UniProt Q01892 1-262); conditions: protein: recombinant; tags: N-terminal GST; dsDNA, one strand shown
# SPIB, sequence (Q01892 whole entry): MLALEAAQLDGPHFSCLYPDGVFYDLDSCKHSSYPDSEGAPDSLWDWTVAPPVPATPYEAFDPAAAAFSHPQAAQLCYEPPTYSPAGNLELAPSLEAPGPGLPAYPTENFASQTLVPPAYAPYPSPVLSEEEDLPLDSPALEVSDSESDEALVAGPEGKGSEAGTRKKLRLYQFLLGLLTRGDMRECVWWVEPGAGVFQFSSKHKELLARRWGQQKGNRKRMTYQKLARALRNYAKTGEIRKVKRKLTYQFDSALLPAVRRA
# Method in brief: as §1
# ELK3 = molecular target: T6, ELK3 (Homo sapiens, UniProt P41970 1-407); conditions: protein: recombinant; tags: N-terminal GST; dsDNA, one strand shown
# T6 sequence: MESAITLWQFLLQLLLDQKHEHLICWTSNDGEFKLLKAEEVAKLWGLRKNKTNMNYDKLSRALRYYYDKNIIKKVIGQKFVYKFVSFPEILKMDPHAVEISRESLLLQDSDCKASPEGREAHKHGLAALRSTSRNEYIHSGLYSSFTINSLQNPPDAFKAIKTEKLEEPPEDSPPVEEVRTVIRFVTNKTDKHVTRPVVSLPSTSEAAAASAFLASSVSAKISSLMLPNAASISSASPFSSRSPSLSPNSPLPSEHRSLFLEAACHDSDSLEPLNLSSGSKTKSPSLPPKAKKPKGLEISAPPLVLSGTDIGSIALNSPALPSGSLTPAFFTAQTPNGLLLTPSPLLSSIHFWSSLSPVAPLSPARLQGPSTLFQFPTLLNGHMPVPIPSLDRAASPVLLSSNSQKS
# Method in brief: as §1
# FEV = molecular target: T7, FEV (Homo sapiens, UniProt Q99581 1-238); conditions: protein: recombinant; tags: N-terminal GST; dsDNA, one strand shown
# T7 sequence: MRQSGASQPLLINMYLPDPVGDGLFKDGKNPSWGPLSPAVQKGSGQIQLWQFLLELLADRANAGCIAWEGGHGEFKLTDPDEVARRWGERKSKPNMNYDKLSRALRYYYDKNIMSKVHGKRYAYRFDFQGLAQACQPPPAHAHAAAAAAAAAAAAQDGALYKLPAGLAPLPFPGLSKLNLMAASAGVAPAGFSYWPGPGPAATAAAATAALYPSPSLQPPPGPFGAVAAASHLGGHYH
# Method in brief: as §1
# ETV5 = ETV5 (Homo sapiens, UniProt P41161 1-510); conditions: protein: recombinant; tags: N-terminal GST; dsDNA, one strand shown
# ETV5, sequence (P41161 whole entry): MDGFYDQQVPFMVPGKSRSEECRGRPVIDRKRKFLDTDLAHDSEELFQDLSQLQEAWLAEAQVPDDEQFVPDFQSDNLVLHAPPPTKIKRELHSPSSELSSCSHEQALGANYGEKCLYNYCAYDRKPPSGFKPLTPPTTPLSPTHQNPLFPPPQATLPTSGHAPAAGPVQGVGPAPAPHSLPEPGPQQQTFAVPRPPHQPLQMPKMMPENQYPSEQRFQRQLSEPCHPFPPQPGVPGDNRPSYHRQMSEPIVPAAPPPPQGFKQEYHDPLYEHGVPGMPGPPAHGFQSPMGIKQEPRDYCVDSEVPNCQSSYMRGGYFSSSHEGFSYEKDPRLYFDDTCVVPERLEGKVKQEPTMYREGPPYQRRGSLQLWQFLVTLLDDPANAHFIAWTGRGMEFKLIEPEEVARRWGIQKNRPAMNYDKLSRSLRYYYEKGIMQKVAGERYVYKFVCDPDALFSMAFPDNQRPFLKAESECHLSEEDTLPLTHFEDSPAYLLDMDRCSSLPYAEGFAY
# Method in brief: as §1
# HSF1 = HSF1 (Homo sapiens, UniProt Q00613 1-529); conditions: protein: recombinant; tags: N-terminal GST; chain copies: 3; dsDNA, one strand shown
# HSF1, sequence (Q00613 whole entry): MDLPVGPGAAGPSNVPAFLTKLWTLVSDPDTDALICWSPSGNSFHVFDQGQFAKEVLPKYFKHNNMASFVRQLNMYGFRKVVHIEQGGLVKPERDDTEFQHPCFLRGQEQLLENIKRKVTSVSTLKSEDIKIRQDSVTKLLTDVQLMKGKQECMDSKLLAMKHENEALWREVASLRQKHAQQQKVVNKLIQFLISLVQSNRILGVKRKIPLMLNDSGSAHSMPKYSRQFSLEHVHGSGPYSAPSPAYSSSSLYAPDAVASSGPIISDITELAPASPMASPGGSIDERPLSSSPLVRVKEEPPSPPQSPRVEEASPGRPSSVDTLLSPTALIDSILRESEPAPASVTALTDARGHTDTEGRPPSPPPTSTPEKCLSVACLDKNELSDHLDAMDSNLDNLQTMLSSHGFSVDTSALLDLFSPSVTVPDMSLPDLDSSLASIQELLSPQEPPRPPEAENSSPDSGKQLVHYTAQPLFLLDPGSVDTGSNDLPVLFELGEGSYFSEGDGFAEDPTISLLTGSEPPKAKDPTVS
# Method in brief: as §1
# SPIC = molecular target: T8, SPIC (Homo sapiens, UniProt Q8N5J4 1-248); conditions: protein: recombinant; tags: N-terminal GST; dsDNA, one strand shown
# T8 sequence: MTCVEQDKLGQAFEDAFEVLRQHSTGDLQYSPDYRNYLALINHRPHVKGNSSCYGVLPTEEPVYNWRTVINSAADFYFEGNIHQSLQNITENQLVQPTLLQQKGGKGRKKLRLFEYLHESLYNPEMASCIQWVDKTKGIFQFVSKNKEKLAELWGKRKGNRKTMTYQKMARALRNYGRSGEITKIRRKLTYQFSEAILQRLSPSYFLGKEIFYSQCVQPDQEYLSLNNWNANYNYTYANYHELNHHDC
# Method in brief: as §1
# ELF4 = ELF4 (Homo sapiens, UniProt Q99607 1-663); conditions: protein: recombinant; tags: N-terminal GST; dsDNA, one strand shown
# ELF4, sequence (Q99607 whole entry): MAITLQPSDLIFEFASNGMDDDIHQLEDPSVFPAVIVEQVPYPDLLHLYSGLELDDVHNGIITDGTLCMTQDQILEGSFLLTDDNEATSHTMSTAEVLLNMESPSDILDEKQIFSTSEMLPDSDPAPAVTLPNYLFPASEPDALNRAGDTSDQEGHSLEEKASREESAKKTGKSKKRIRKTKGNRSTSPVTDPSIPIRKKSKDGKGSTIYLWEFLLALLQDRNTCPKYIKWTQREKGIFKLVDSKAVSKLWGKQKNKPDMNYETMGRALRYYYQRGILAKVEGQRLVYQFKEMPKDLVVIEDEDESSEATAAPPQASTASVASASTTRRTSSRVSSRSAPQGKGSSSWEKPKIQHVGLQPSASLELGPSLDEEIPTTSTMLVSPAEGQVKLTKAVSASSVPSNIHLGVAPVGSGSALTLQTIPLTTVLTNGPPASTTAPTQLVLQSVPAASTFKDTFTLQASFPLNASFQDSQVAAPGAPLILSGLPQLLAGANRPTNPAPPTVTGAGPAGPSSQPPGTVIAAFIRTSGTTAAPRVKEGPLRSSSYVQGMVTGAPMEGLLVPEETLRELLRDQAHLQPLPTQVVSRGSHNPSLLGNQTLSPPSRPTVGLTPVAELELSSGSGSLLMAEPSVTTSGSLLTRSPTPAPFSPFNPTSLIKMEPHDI
# Method in brief: as §1
# ELK4 = molecular target: T9, ELK4 (Homo sapiens, UniProt P28324-2 1-405); conditions: protein: recombinant; tags: N-terminal GST; dsDNA, one strand shown
# T9 sequence: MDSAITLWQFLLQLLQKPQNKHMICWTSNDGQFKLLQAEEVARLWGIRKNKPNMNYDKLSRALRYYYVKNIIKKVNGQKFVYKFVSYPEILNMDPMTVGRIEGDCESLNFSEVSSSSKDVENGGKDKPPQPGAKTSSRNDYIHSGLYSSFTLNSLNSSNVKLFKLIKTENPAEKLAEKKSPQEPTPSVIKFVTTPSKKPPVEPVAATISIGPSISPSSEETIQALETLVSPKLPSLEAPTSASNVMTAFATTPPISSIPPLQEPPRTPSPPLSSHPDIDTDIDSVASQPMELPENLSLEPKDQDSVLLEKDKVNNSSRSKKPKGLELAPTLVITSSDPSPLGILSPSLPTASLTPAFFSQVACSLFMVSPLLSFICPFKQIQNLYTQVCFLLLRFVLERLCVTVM
# Method in brief: as §1
# ETV2 = molecular target: T10, ETV2 (Homo sapiens, UniProt O00321 1-342); conditions: protein: recombinant; tags: N-terminal GST; dsDNA, one strand shown
# T10 sequence: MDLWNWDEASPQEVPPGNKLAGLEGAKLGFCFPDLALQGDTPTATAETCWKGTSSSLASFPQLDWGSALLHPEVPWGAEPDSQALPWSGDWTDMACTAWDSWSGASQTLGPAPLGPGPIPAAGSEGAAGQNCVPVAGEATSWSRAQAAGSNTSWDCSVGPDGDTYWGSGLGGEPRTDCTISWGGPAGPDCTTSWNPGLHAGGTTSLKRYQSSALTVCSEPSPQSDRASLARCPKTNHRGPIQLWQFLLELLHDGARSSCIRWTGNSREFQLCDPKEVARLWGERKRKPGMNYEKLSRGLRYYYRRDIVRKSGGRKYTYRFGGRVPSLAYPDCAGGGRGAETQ
# Method in brief: as §1
# ELF3 = molecular target: T11, ELF3 (Homo sapiens, UniProt P78545 1-371); conditions: protein: recombinant; tags: N-terminal GST; dsDNA, one strand shown
# T11 sequence: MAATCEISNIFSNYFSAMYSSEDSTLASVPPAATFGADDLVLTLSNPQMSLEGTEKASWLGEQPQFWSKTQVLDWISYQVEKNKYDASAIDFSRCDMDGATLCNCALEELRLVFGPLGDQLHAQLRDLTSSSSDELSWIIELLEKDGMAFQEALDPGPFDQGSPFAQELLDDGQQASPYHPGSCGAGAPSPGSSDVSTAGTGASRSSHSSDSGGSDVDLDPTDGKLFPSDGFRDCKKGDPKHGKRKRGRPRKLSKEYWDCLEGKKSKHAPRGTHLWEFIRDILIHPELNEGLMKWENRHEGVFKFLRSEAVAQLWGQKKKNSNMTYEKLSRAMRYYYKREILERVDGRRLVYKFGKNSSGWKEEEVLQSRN
# Method in brief: as §1
# CRX = CRX (Homo sapiens, UniProt O43186 1-299); conditions: protein: recombinant; tags: N-terminal GST; dsDNA, one strand shown
# CRX, sequence (O43186 whole entry): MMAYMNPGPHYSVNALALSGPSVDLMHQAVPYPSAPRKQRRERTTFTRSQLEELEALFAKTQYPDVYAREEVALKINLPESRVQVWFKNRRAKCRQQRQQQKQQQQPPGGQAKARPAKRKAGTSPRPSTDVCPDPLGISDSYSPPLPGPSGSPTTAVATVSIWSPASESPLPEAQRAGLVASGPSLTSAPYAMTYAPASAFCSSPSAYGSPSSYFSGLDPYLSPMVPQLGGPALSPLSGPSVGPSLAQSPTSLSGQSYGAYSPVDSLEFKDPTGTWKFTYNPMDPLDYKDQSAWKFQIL
# Method in brief: as §1
# ETV1 = ETV1 (Homo sapiens, UniProt P50549 1-477); conditions: protein: recombinant; tags: N-terminal GST; dsDNA, one strand shown
# ETV1, sequence (P50549 whole entry): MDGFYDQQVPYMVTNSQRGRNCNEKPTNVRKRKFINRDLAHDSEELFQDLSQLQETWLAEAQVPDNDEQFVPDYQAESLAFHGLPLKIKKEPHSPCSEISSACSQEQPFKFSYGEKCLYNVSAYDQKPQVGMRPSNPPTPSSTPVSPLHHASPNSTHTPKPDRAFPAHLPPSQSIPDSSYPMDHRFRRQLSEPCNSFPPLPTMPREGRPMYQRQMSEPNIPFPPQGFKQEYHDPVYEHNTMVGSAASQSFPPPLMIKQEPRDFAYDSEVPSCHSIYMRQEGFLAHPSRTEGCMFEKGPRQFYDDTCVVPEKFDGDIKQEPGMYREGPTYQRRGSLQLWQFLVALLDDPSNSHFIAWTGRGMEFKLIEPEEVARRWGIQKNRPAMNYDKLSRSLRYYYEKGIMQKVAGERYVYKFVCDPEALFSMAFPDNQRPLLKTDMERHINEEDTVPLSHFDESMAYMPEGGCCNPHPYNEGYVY
# Method in brief: as §1
sequence,measurement,setting,value
TACTTT,binding signal,FLI1,"1.32 fold enrichment (6-mer frequency, TF over GST control)"
same,binding signal,ELK1,"1.48 fold enrichment (6-mer frequency, TF over GST control)"
same,binding signal,GABPA,"1.41 fold enrichment (6-mer frequency, TF over GST control)"
same,binding signal,ERG,"1.29 fold enrichment (6-mer frequency, TF over GST control)"
same,binding signal,ELF1,"1.34 fold enrichment (6-mer frequency, TF over GST control)"
same,binding signal,EHF,"1.39 fold enrichment (6-mer frequency, TF over GST control)"
same,binding signal,SPI1,"1.25 fold enrichment (6-mer frequency, TF over GST control)"
same,binding signal,SPIB,"1.36 fold enrichment (6-mer frequency, TF over GST control)"
same,binding signal,ELK3,"1.11 fold enrichment (6-mer frequency, TF over GST control)"
same,binding signal,FEV,"1.33 fold enrichment (6-mer frequency, TF over GST control)"
same,binding signal,ETV5,"1.38 fold enrichment (6-mer frequency, TF over GST control)"
same,binding signal,HSF1,"1.44 fold enrichment (6-mer frequency, TF over GST control)"
same,binding signal,SPIC,"1.26 fold enrichment (6-mer frequency, TF over GST control)"
same,binding signal,ELF4,"1.43 fold enrichment (6-mer frequency, TF over GST control)"
same,binding signal,ELK4,"1.4 fold enrichment (6-mer frequency, TF over GST control)"
same,binding signal,ETV2,"1.33 fold enrichment (6-mer frequency, TF over GST control)"
same,binding signal,ELF3,"1.73 fold enrichment (6-mer frequency, TF over GST control)"
same,binding signal,CRX,"1.71 fold enrichment (6-mer frequency, TF over GST control)"
same,binding signal,ETV1,"1.39 fold enrichment (6-mer frequency, TF over GST control)"

# From article PMC7862700, “An all-to-all approach to the identification of sequence-specific readers for epigenetic DNA modifications on cytosine”
